Literature values as cited in PubChem BioAssay AID977611.
About 3,900 (100%) of roughly 3,900 compounds were called active. No cut-off is given here; in the data, nearly all actives have Kd up to about 4200 µM. The set was probably picked from earlier hits. The list shows a part of the results. *1 amine or outer side, *2 acyl side, *3 side chain or, on linkers, in order; H or OH if unused. Where a SMILES comes first, the peptide text is derived from it. Square brackets hold non-standard residues; d marks the D form. Peptide text beside a SMILES is read from it. [ ]: non-standard residue; d: D form. The star is where a group is joined. X3 = CCCCCC[C@](C)(N[C@@H](O)CN)[C@H](O)N([C@@H](CC(C)C)C(=O)[*:2])[*:1]; Thr(P(OH)3+) = C[C@@H](O[P+](O)(O)O)[C@H](N)C(=O)O; Orn(CH(NH2)2) = NC(N)NCCC[C@H](N)C(=O)O; X4 = CCCCCC[C@](C)(N[*:1])C(=O)[*:2]; X1 = CCCC[C@@](C)(N[*:1])C(=O)[*:2]; Lys(Me2) = CN(C)CCCC[C@H](N)C(=O)O; X2 = CCCC[C@](C)(N[*:1])C(=O)[*:2]; Suc = O=C(CCC(=O)[*:2])[*:1]; Bz = O=C(c1ccccc1)*

Assay: PubChem AID 977611
Conditions: PDB protein-ligand complexes, literature Kd

## C[C@H](N)C(=O)N[C@@H](CCCNC(N)N)C(=O)N[C@H](C(=O)N[C@@H](CCCCN(C)C)C(=O)N[C@@H](CCC(N)=O)C(=O)N[C@H](C(=O)N[C@@H](C)C(=O)N[C@@H](CCCNC(N)N)C(=O)N[C@@H](CCCCN(C)C)C(=O)N[C@@H](CO)C(=O)N[C@H](C(=O)NCC(=O)NCC(=O)N[C@@H](CCCCN)C(=O)N[C@@H](C)C(=O)N1CCC[C@H]1C(=O)NCC(=O)NCC(=O)O)[C@@H](C)O)[C@@H](C)O)[C@@H](C)O
protein: heterochromatin protein 1 (HP1), PDB entry 1guw
  Kd: 1.9 µM (active)

## CC(C)[C@H](NC(=O)[C@@H]1CCCN1C(=O)[C@@H](N)Cc1ccc(O)cc1)C(=O)N[C@@H](CCCCN)C(=O)N[C@@H](CCCCN)C(=O)N[C@@H](CCCCN)C(=O)N[C@@H](C)C(=O)N[C@@H](CCCNC(N)N)C(=O)N[C@@H](CCCCN(C)C)C(=O)N[C@@H](CO)C(=O)N[C@@H](C)C(=O)NCC(=O)O (H-YPVKKKA[Orn(CH(NH2)2)][Lys(Me2)]SAG-OH)
protein: Human Chromobox Homolog 3 (CBX3), PDB entry 3tzd
  Kd: 52 µM (active)

## C[C@H](NC(=O)[C@@H](NC(=O)CNC(=O)[C@@H]1CCCN1C(=O)[C@@H]1CCCN1C(=O)[C@H](C)NC(=O)[C@H](CCCCN)NC(=O)[C@@H](N)CCC(N)=O)[C@@H](C)O)C(=O)N[C@@H](CCCNC(N)N)C(=O)N[C@@H](CCCNC(N)N)C(=O)N[C@@H](CCCCN)C(=O)N[C@@H](CCCNC(N)N)C(=O)N[C@@H](CCCCN)C(=O)O (H-QKAPPGTA[Orn(CH(NH2)2)][Orn(CH(NH2)2)]K[Orn(CH(NH2)2)]K-OH)
protein: A. thaliana cpSRP43 Delta CD3, PDB entry 3ui2
  Kd: 0.43 µM (active)

## O=C1C=C(O)C(=O)C=C1O
protein: 5-chloro-2-hydroxyhydroquinone dehydrochlorinase (TftG), PDB entry 4lbp
  Kd: 11.4 µM (active)

## CNS(=O)(=O)Nc1nccc(Cc2c(C)c3ccc(Oc4ncccn4)cc3oc2=O)c1F
protein: Dual specificity mitogen-activated protein kinase kinase 1, Human MEK1 kinase, PDB entry 3wig
  Kd: 0.0023 µM (active)

## CC(C)C[C@H](NC(=O)[C@@H](NC(=O)CNC(=O)c1ccccc1)C(C)C)C(=O)N[C@@H](CCCCNC(=O)CCC(=O)O)C(=O)N[C@@H](CCC(=O)O)C(=O)N[C@@H](Cc1ccc(O)cc1)C(=O)NCC(=O)N[C@H](C(=O)O)C(C)C (Bz-GVLK(Suc)EYGV-OH)
protein: NAD-DEPENDENT PROTEIN DEACYLASE SIRTUIN-5, MITOCHONDRIAL zebrafish Sirtuin 5, PDB entry 4utn
  Kd: 0.71 µM (active)

## CC(C)C[C@H](NC(=O)[C@@H](NC(=O)CNC(=O)c1ccccc1)C(C)C)C(=O)N[C@@H](CCCCN)C(=O)N[C@@H](CCC(=O)O)C(=O)N[C@@H](Cc1ccc(O)cc1)C(=O)NCC(=O)N[C@H](C(=O)O)C(C)C (Bz-GVLKEYGV-OH)
protein: NAD-DEPENDENT PROTEIN DEACYLASE SIRTUIN-5, MITOCHONDRIAL zebrafish Sirtuin 5, PDB entry 4utr
  Kd: 0.7 µM (active)
protein: NAD-DEPENDENT PROTEIN DEACYLASE SIRTUIN-5, MITOCHONDRIAL zebrafish Sirtuin 5, PDB entry 4utv
  Kd: 8.2 µM (active)
protein: NAD-DEPENDENT PROTEIN DEACYLASE SIRTUIN-5, MITOCHONDRIAL zebrafish Sirtuin 5, PDB entry 4utx
  Kd: 5.78 µM (active)
protein: NAD-DEPENDENT PROTEIN DEACYLASE SIRTUIN-5, MITOCHONDRIAL zebrafish Sirtuin 5, PDB entry 4uu7
  Kd: 0.83 µM (active)
protein: NAD-DEPENDENT PROTEIN DEACYLASE SIRTUIN-5, MITOCHONDRIAL zebrafish Sirtuin 5, PDB entry 4uu8
  Kd: 0.29 µM (active)
protein: NAD-DEPENDENT PROTEIN DEACYLASE SIRTUIN-5, MITOCHONDRIAL zebrafish Sirtuin 5, PDB entry 4uua
  Kd: 5.78 µM (active)

## CC(=O)n1ccc2nc3ccc(Cl)cc3c-2c1
protein: Bromodomain adjacent to zinc finger domain protein 2B BAZ2B Bromodomain, PDB entry 4nra
  Kd: 65 µM (active)

## c1ccc(-c2nsc(N3CCCNCC3)n2)cc1
protein: INTEGRASE, PDB entry 4ah9
  Kd: 3500 µM (active)

## Cc1ccc(C(=O)N(CCCN)[C@@H](C2=C(Cc3ccccc3)C(O)c3ccc(Cl)cc3O2)C(C)C)cc1 (stereo partly drawn)
protein: KINESIN-LIKE PROTEIN KIF11, PDB entry 4bxn
  Kd: 0.01 µM (active)

## O[C@@H](CC1c2ccccc2Sc2ccccc21)CN1CCCC1
protein: Renin, PDB entry 4gj8
  Kd: 500 µM (active)

## Cc1ncc2c(n1)N(C)C(=O)C(=N)C2
protein: Caspase-6, PDB entry 4n5d
  Kd: 607 µM (active)

## CC[C@H](C)[C@H](NC(=O)[C@H](CC(C)C)NC(=O)[C@H](Cc1c[nH]cn1)NC(=O)[C@H](CC(=O)O)NC(=O)[C@H](CC(=O)O)NC(=O)[C@H](CCC(=O)O)NC(=O)[C@H](CC(=O)O)NC(=O)[C@@H](NC(=O)[C@H](CC(=O)O)NC(=O)[C@@H](N)CCC(=O)O)[C@@H](C)O[P+](O)(O)O)C(=O)N[C@@H](Cc1ccc(O)cc1)C(=O)N[C@@H](CC(C)C)C(=O)N[C@@H](CCC(=O)O)C(=O)N[C@@H](CCC(=O)O)C(=O)N[C@H](C(=O)N[C@@H](CC(C)C)C(=O)N[C@H](C(=O)N[C@@H](CCCNC(N)N)C(=O)N[C@H](C(=O)O)C(C)C)C(C)C)[C@@H](C)CC (H-ED[Thr(P(OH)3+)]DEDDHLIYLEEILV[Orn(CH(NH2)2)]V-OH)
protein: C-terminal domain of human RAP74, PDB entry 2k7l
  Kd: 0.7 µM (active)

## CC[C@H](C)[C@H](NC(=O)CNC(=O)[C@H](CCC(=O)O)NC(=O)CNC(=O)[C@H](CCC(=O)O)NC(=O)[C@H](CCC(=O)O)NC(=O)[C@H](CC(C)C)NC(=O)CNC(=O)[C@H](Cc1ccccc1)NC(=O)[C@H](Cc1c[nH]cn1)NC(=O)[C@H](Cc1ccc(O)cc1)NC(=O)[C@H](CC(=O)O)NC(=O)[C@@H](N)CC(C)C)C(=O)N[C@@H](CCCNC(N)N)C(=O)N[C@@H](CC(=O)O)C(=O)N[C@@H](CC(C)C)C(=O)N[C@@H](Cc1ccccc1)C(=O)N[C@H](C)CC(=O)O
protein: The human retinoblastoma tumor suppressor protein (pRb), PDB entry 1o9k
  Kd: 0.34 µM (active)

## Nc1nc(-c2ccc(C(F)(F)F)cc2)cc(N2CCOCC2)n1
protein: Acetylcholine-binding protein AChBP, PDB entry 4qab
  Kd: 0.0002 µM (active)

## CC1CCN(c2cc(-c3ccc(C(F)(F)F)cc3)nc(N)n2)CC1
protein: Acetylcholine-binding protein AChBP, PDB entry 4qac
  Kd: 0.0004 µM (active)

## CCCC[C@@](C)(NC(=O)CNC(=O)[C@@H](N)CCC(N)=O)C(=O)N[C@@H](CC(C)C)C(=O)N[C@@H](CC(=O)O)C(=O)N[C@@](C)(CCCC)C(=O)N[C@@H](CC(C)C)C(=O)N[C@@H](CC(=O)O)C(=O)N[C@@H](CC(C)C)C(=O)N[C@@H](C)C(=O)N[C@@H](CO)C(=O)O (H-QG[X1]LD[X2]LDLAS-OH)
protein: 14-3-3 protein zeta/delta, PDB entry 4n7y
  Kd: 0.55 µM (active)

## CCCCCC[C@](C)(NC(=O)[C@H](CC(=O)O)NC(=O)[C@H](CC(C)C)N[C@@H](O)[C@](C)(CCCCCC)N[C@@H](O)CN)C(=O)N[C@@H](CC(C)C)C(=O)N[C@@H](CC(=O)O)C(=O)N[C@@H](CC(C)C)C(=O)N[C@@H](C)C(=O)N[C@@H](CO)C(=O)O (H-[X3]D[X4]LDLAS-OH)
protein: 14-3-3 protein zeta/delta, PDB entry 4n84
  Kd: 0.51 µM (active)
